The results in this text go back to PubChem BioAssay AID2537 (National Center for Advancing Translational Sciences (NCATS), 2010).

Inconclusive results are not listed. A call without a number means that no potency is given here. Activity calls are given as the source filed them. Calls follow the shape of the dose curve; as a rule, active = well fitted inhibition curve with a large enough effect; inconclusive = small, poorly fitted or top-dose-only effect; inactive = no such curve, though single readings can be large or run the other way.

The target in the assay is Polyunsaturated fatty acid lipoxygenase ALOX15B (Homo sapiens) (UniProt O15296). Nature of the assay: Confirmation qHTS Assay for Inhibitors of 15-hLO-2 (15-human lipoxygenase 2). The note with it: purified 15hLO-2, xylenol orange hydroperoxide absorbance; series mostly up to 57.1 µM. As to the method: Human lipoxygenase 15hLO-2 is a member of the closely related lipoxygenase family of enzymes which catalyze the site-specific oxidation of arachidonic acid to various hormone precursor molecules and as such is a candidate for drug development in a variety of disease areas, such as cancer and inflammation. Inhibition of 15hLO-2 activity was screened by utilizing arachidonic acid as a substrate. The extent of hydroperoxide product formation was measured by a secondary chromogenic reaction in which xylenol orange (XO, Sigma-Aldrich, cat. number 39,818-7) reacts with the ferric ions produced from the reaction between the hydroperoxide and ferrous ions. The Fe(III)-XO complex is characterized with red-shifted absorbance at 560 nm. A purified preparation of human 15hLO-2 was supplied by Professor Ted Holman, University of California, Santa Cruz. NIH Molecular Libraries Screening Centers Network [MLSCN] NIH Chemical Genomics Center [NCGC] MLSCN Grant: MH081283-01A1 PI Name: Holman, T.R., University of California, Santa Cruz
Polyunsaturated fatty acid lipoxygenase ALOX15B (Homo sapiens), sequence (O15296 whole entry, looked up): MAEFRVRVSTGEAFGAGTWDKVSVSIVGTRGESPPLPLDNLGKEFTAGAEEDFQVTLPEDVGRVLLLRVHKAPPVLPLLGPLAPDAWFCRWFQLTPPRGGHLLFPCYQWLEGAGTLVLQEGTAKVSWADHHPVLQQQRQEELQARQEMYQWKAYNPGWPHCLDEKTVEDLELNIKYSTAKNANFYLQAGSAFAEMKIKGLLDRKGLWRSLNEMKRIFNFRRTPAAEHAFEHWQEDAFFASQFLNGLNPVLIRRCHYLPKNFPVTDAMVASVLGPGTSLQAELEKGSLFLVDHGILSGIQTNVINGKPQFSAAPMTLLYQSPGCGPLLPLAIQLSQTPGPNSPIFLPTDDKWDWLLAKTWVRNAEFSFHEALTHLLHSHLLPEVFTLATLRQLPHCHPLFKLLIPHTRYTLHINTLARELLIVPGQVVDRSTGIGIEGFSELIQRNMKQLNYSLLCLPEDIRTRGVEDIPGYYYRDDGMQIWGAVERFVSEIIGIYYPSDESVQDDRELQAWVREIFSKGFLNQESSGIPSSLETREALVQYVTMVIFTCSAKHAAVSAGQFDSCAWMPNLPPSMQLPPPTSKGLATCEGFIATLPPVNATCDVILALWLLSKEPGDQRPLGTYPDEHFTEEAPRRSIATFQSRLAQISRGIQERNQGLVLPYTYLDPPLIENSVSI
Assay Protocol: Buffer: 25 mM Hepes pH 7.5, 0.01% Triton X-100. Reagents/Controls: Buffer in columns 3 and 4 as negative control (no enzyme). Substrate solution: 45 uM arachidonic acid (Sigma-Aldrich, St. Louis, MO) final concentration dispensed throughout the plate. Enzyme: 50 nM 15hLO-2 final concentration in columns 1, 2, 5-48. Column 1 is neutral (100% activity). Column 2 contained pin-transferred titration of NDGA (nordihidroguaiaretic acid, Sigma-Aldrich, N 5023, top concentration 10 mM in DMSO, then 1:2 dilution in duplicate). (Dilution factor: 23 nL into 4 uL.) Chromogenic detection reagent (divalent iron/xylenol orange, Fe-XO): 200 uM xylenol orange plus 300 uM ferrous ammonium sulfate prepared freshly in 50 mM sulfuric acid. Assay Steps: Three uL of enzyme were dispensed to 1536-well Greiner black clear bottom plates. Compounds and controls (23 nL) were transferred via Kalypsys PinTool. The plates were incubated for 15 min at room temperature, and then 1 uL of substrate solution was added to start the reaction. After room temperature incubation for 90 minutes, 4 uL of Fe-XO solution was added to each well followed by a short spin (1000 rpm, 15 sec) and the plates were then incubated for 30 min. The absorbance at 405 and 573 nm were measured using ViewLux (Perkin-Elmer) High-throughput CCD imager and absorbance protocol settings. The 573-to-405 absorbance ratio was used to compute reaction progress.
Consider `COC(=O)c1ccc(C(=S)N2CCOCC2)cc1`, for which the Potency entry is “inactive”.

On to `CCOC(=O)c1c(NC(=O)CN2CCOCC2)sc2c1CCCC2`, for which the Potency entry was “inactive”.

In the case of `CCOC(=O)c1ccc(N2CSC3=C(C#N)C(c4ccc(OC)cc4OC)CC(=O)N3C2)cc1` (configuration not stated), the Potency result was “inactive”.

With `CCCCn1c(Cc2ccccc2)n[nH]c1=S`, the Potency result is “inactive”.

For the molecule `Cc1csc(-c2coc3cc(O)cc(C)c3c2=O)n1`, the Potency result was “inactive”.

On to `Clc1ccc(NNc2ccnc3cc(Cl)ccc23)cc1`, for which the Potency result was “inactive”.

With `COc1ccc(OC)c(NC(=O)NC2(C(F)(F)F)Oc3ccccc3O2)c1`, the Potency entry is “inactive”.

`O=C(Nc1nc2n(n1)C(c1ccccc1)CC(c1ccc(Cl)cc1)N2)c1ccco1` (configuration not stated): the Potency entry was “inactive”.

In the case of `COc1ccccc1CNc1ncncc1-c1ccoc1`, the Potency entry was “inactive”.

Consider `CC(=O)NCCNc1ncncc1-c1ccc(N(C)C)cc1`, for which the Potency entry was “inactive”.

On to `Nc1cc(-c2ccncc2)c[nH]c1=O`, for which the Potency result is “inactive”.

With `OC1(c2cccc(C(F)(F)F)c2)CCN(c2ncnc3c2[nH]c2ccc(F)cc23)CC1`, the Potency result was “inactive”.
